Where “and” joins values, the source holds several entries; their conditions need not be identical. Identical values can stand only once. Inconclusive results are not listed. A call without a number means that no potency is given here. More than one record can exist for a structure, and the calls need not agree. Calls of active or inactive are those of the source. Unless noted, the call rests on the fitted dose curve; in most records, active means well fitted curve in the direction sought with a large enough effect in the repeat runs; inconclusive means weak or mixed curves; inactive means no such curve, though single readings can be large; an effect the other way counts as inactive or inconclusive.
Columns and labels:
[1] = qHTS assay to identify small molecule agonists of the hypoxia (HIF-1) signaling pathway - cell viability counter screen (AID 1224844; calls by dose curve; further: nearly all actives have a fitted effect of over 50% in size; further: potency means the concentration at half of the fitted maximal effect)
Procedure, shortened: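 HRE-bla ME-180 cells, 2,000/well in 0.5% dialyzed FBS medium, treated 17 h at 37C with compounds. Viability read in the same wells as the bla reporter, by CellTiter-Glo luminescence after 30 min at room temperature.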

[2] = qHTS assay to identify small molecule agonists of H2AX (AID 1224845; active means well fitted activation curve with a large enough effect in the signal ratio in the repeat runs, not every such curve was filed as active; the % refers to the signal ratio; further: potency means the concentration at half of the fitted maximal effect)
Procedure, shortened: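 Phospho-H2AX Ser139 measured by HTRF (ex 320 nm; em 665 and 620 nm) after 24 hr antibody incubation. Compounds, 15 concentrations, 0.76% DMSO, were applied to CHO-K1 cells for 3hr at 37C before lysis.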

[3] = qHTS assay to identify small molecule agonists of H2AX - cell viability counter screen (AID 1224847; calls by dose curve; further: nearly all actives have a fitted effect of over 30% in size; further: potency means the concentration at half of the fitted maximal effect)
Procedure, shortened: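 Cytotoxicity counter screen in wild-type CHO-K1 cells: a 3 hr compound treatment at 37C across 15 concentrations, followed by CellTiter-Glo luminescence to gauge viable cells.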

[4] = qHTS RealTime-Glo MT Cell Viability Assay in HepG2 cells - 24 hour (AID 1224867); further: nearly all actives have a fitted effect of over 50% in size; further: potency means the concentration at half of the fitted maximal effect
Procedure, shortened: (§1)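 HepG2 cells (600/well) were dispensed with RealTime-Glo reagents, incubated 5 h at 37 °C, then treated with compounds in DMSO for up to 40 h. Nonlytic NanoLuc luminescence reflecting viable cells was read at each stated time point.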

[5] = A CellTox Green Cytotoxicity Assay to monitor cytotoxicity in HEK293 cells - 0 hour (AID 1224869); further: nearly all actives have a fitted effect of over 50% in size
Procedure, shortened: (§2)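 HEK293 cells, 600/well, were preincubated 5 hours and then exposed to compounds at 37 C for up to 40 hours. A cell-impermeant cyanine dye staining dead-cell DNA was read by fluorescence at 0, 8, 16, 24, 32 and 40 h time points.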

[6] = qHTS RealTime-Glo MT Cell Viability Assay in HepG2 cells - 40 hour (AID 1224870); further: nearly all actives have a fitted effect of over 50% in size; further: potency means the concentration at half of the fitted maximal effect
Procedure, shortened: (§3)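 Real-time viability: cells seeded at 600 per well together with NanoLuc and cell-permeant prosubstrate, compounds added after 5 h incubation. Luminescence tracked at 0, 8, 16, 24, 32 and 40 h of exposure.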

[7] = A CellTox Green Cytotoxicity Assay to monitor cytotoxicity in HEK293 cells - 40 hour (AID 1224871); further: nearly all actives have a fitted effect of over 45% in size; further: potency means the concentration at half of the fitted maximal effect
Procedure, shortened: as §2

[8] = qHTS RealTime-Glo MT Cell Viability Assay in HEK293 cells - 16 hour (AID 1224872); further: nearly all actives have a fitted effect of over 50% in size; further: potency means the concentration at half of the fitted maximal effect
Procedure, shortened: (§4)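 HEK293 cells seeded with NanoLuc/prosubstrate reagent, rested 5 h at 37 C, then dosed and kept at 37 C up to 40 h. Nonlytic real-time luminescence from viable cells read at 0, 8, 16, 24, 32 and 40 h.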

[9] = qHTS RealTime-Glo MT Cell Viability Assay in HepG2 cells - 8 hour (AID 1224873); further: nearly all actives have a fitted effect of over 55% in size; further: potency means the concentration at half of the fitted maximal effect
Procedure, shortened: as §3

[10] = qHTS RealTime-Glo MT Cell Viability Assay in HEK293 cells - 40 hour (AID 1224874); details: RealTime-Glo luminescence; max response: stronger effect = lower value; further: nearly all actives have a fitted effect of over 50% in size; further: potency means the concentration at half of the fitted maximal effect
Procedure, shortened: (§5)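 600 cells/well were plated with the nonlytic NanoLuc/prosubstrate reagent, pre-incubated 5 h, then given 23 nL of compound in DMSO. Incubation at 37 C for 40 h, with luminescence from viable-cell-reduced substrate read repeatedly from 0 h.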

[11] = A CellTox Green Cytotoxicity Assay to monitor cytotoxicity in HEK293 cells - 24 hour (AID 1224875); further: nearly all actives have a fitted effect of over 45% in size; further: potency means the concentration at half of the fitted maximal effect
Procedure, shortened: as §2

[12] = A CellTox Green Cytotoxicity Assay to monitor cytotoxicity in HepG2 cells - 16 hour (AID 1224876); further: nearly all actives have a fitted effect of over 45% in size; further: potency means the concentration at half of the fitted maximal effect
Procedure, shortened: (§6)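 HepG2 cells, 600/well, preincubated 5 h with CellTox Green dye, then exposed to Tox21 compounds in DMSO at 37 C for up to 40 h. Dead-cell DNA fluorescence read at the indicated time point.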

[13] = qHTS RealTime-Glo MT Cell Viability Assay in HepG2 cells - 32 hour (AID 1224877); further: nearly all actives have a fitted effect of over 55% in size; further: potency means the concentration at half of the fitted maximal effect
Procedure, shortened: as §1

[14] = A CellTox Green Cytotoxicity Assay to monitor cytotoxicity in HepG2 cells - 24 hour (AID 1224878); further: nearly all actives have a fitted effect of over 45% in size; further: potency means the concentration at half of the fitted maximal effect
Procedure, shortened: as §6

[15] = A CellTox Green Cytotoxicity Assay to monitor cytotoxicity in HepG2 cells - 40 hour (AID 1224879); further: nearly all actives have a fitted effect of over 40% in size; further: potency means the concentration at half of the fitted maximal effect
Procedure, shortened: as §6

[16] = qHTS RealTime-Glo MT Cell Viability Assay in HEK293 cells - 0 hour (AID 1224880)
Procedure, shortened: as §5

[17] = qHTS assay to identify small molecule agonists of the hypoxia (HIF-1) signaling pathway (AID 1224846; active means well fitted activation curve with a large enough effect in the signal ratio in the repeat runs, not every such curve was filed as active; the % refers to the signal ratio)
Procedure, shortened: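 HRE-bla ME-180 beta-lactamase reporter cells in medium with 0.5% dialyzed FBS, pre-incubated 5 h then exposed to compounds 17 h at 37C, 5% CO2; reporter induction read with CCF4-AM FRET substrate.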

[18] = qHTS assay to identify small molecule antagonists of the estrogen related receptor (ERR) signaling pathway from Tox21 library (AID 1224848)
Procedure, shortened: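 Reading was by luminescence 30 min after ONE-Glo addition. Before that, ERR cells at 2,000 per well had rested 6 h at 37 C/5% CO2 and then received pin-tooled compounds in DMSO for 18 h at 37 C.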

[19] = qHTS assay to identify small molecule agonists of the estrogen related receptor (ERR) signaling pathway from Tox21 library (AID 1224849; calls by dose curve; further: nearly all actives have a fitted effect of over 15% in size); details: ERR reporter cell line, ONE-Glo luciferase, 18 h
Procedure, shortened: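 ERR reporter cells (NTP line) pre-incubated 6 hours at 37 C, then exposed to compounds for 18 hours at 37 C. ONE-Glo luciferase luminescence was read after 30 minutes at room temperature.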

[20] = qHTS RealTime-Glo MT Cell Viability Assay in HEK293 cells - 32 hour (AID 1224868)
Procedure, shortened: as §4

CCc1nc(N)nc(N)c1-c1ccc(Cl)cc1
Potency [1]: inactive
Potency [2]: 22.9 µM (active)
Potency [3]: inactive and 8.98 µM (active) and 12.4 µM (active)
Potency [4]: inactive
Potency [5]: inactive
Potency [6]: inactive
Potency [7]: inactive
Potency [8]: inactive
Potency [9]: inactive
Potency [10]: 3.52 µM (active) and 12.3 µM (active) and 5.35 µM (active)
Potency [11]: inactive
Potency [12]: inactive
Potency [13]: inactive
Potency [14]: inactive
Potency [15]: inactive
Potency [16]: inactive

NC(CO)(CO)CO
Potency [1]: inactive
Potency [2]: inactive
outcome [17]: inactive
Potency [3]: inactive
Potency [4]: inactive
Potency [5]: inactive
Potency [6]: inactive
Potency [7]: inactive
Potency [8]: inactive
Potency [9]: inactive
Potency [11]: inactive
Potency [12]: inactive
Potency [13]: inactive
Potency [14]: inactive
Potency [15]: inactive
Potency [16]: inactive

NC(=O)c1cccnc1
Potency [1]: inactive
Potency [2]: inactive
outcome [17]: inactive
Potency [3]: inactive
Potency [4]: inactive
Potency [5]: inactive
Potency [6]: inactive
Potency [7]: inactive
Potency [8]: inactive
Potency [9]: inactive
max response [10]: 9.96% (inactive) and -1.91% (inactive) and 6.24% (inactive)
Potency [11]: inactive
Potency [12]: inactive
Potency [13]: inactive
Potency [14]: inactive
Potency [15]: inactive
Potency [16]: inactive

CC(C)C(=O)Nc1ccc([N+](=O)[O-])c(C(F)(F)F)c1
Potency [1]: inactive
Potency [2]: inactive
Potency [3]: 104 µM (active) and inactive
Potency [18]: 25 µM (active) and 27.3 µM (active) and 13.3 µM (active)
activity change, positive = activation ([19]; at 42.5 µM (top of the series)): -30.7% (inactive)
activity change, positive = activation ([19]; at 92.4 µM (top of the series)): -65.7% (inactive) and -58.2% (inactive)
Potency [4]: inactive
Potency [5]: inactive
Potency [6]: inactive
Potency [7]: inactive
Potency [8]: 20 µM (active) and 19.5 µM (active) and 10.7 µM (active)
Potency [9]: inactive
Potency [10]: 11.3 µM (active) and 21.9 µM (active) and 9.52 µM (active)
Potency [11]: inactive
Potency [12]: inactive
Potency [13]: inactive
Potency [14]: inactive
Potency [15]: inactive
Potency [16]: inactive

CC/C(=C(\c1ccccc1)c1ccc(OCCN(C)C)cc1)c1ccccc1
Potency [1]: 24.8 µM (active) [middle of 4 runs]
Potency [2]: 50.5 µM (active)
Potency [3]: 80.7 µM (active) [middle of 5 runs]
Potency [4]: 38.9 µM (active) [middle of 4 runs]
Potency [20]: 22.1 µM (active) [middle of 5 runs]
Potency [5]: inactive
Potency [6]: 24.5 µM (active) [middle of 4 runs]
Potency [7]: 24.7 µM (active) [middle of 5 runs]
Potency [8]: 34.6 µM (active) [middle of 5 runs]
Potency [9]: 54.9 µM (active) and 19.7 µM (active) and 43.6 µM (active)
Potency [10]: 22.1 µM (active) [middle of 5 runs]
Potency [11]: 35 µM (active) [middle of 5 runs]
Potency [12]: 54.9 µM (active) [middle of 4 runs]
Potency [13]: 30.9 µM (active) [middle of 4 runs]
Potency [14]: 48.9 µM (active) [middle of 5 runs]
Potency [15]: 43.6 µM (active) [middle of 5 runs]
